In the library only some 4.8% were active in any assay of this set; here they are far more common.
hgDAF12 agonist: H. glycines DAF-12 receptor agonists, primary screen, cell-based, luminescence, HEK293, GAL4 fusion, UAS-luciferase | Nuclear hormone receptor DAF-12 (Heterodera glycines), GAL4 fusion | HEK293 GAL4-hgDAF12 UAS-luciferase reporter, agonist luminescence; normalized to butyrate control | activation, % at 6.8 µM | actives 1.8% (n = 370,000) | AID 687014, 2013;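 active = activation above a cutoff set at the mean of all screened compounds plus 3 SD, cut at about 10% in these data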;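 note: 0% = DMSO wells and 100% = sodium butyrate wells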
DAX1 inh-1: DAX1 (NR0B1) inhibitors on StAR promoter, primary screen, cell-based, luminescence, SF-1 (NR5A1), full-length DAX-1; HEK293T StAR-luciferase reporter, SF-1/DAX-1 repression relief; inhibition, % at 6.8 µM; actives 1.1% (n = 370,000); AID 652010, 2013;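 active = inhibition above the mean over all tested compounds plus 3 SD, cut at about 3.6% in these data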;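 note: 0% = DAX-1 cells with DMSO and 100% = cells lacking DAX-1 with DMSO; higher inhibition means more luminescence from relief of DAX-1 repression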
DAX1 inh-2: DAX1 (NR0B1) inhibitors, primary screen, cell-based, HEK293, Gal4-DAX1, luciferase luminescence; Nuclear receptor subfamily 0 group B member 1 (Homo sapiens), P51843; HEK293 Gal4-DAX1 luciferase reporter; inhibition, % at 6.75 µM; actives 0.99% (n = 340,000); AID 504766, 2011;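 active = inhibition above the mean over all tested compounds plus 3 SD, cut at about 4.2% in these data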;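 note: 0% = DAX1-transfected cells with DMSO and 100% = empty-vector control cells with DMSO; inhibition shows as a rise in luminescence from relieved DAX1 repression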
Target sequence (P51843 207-470 limits assumed): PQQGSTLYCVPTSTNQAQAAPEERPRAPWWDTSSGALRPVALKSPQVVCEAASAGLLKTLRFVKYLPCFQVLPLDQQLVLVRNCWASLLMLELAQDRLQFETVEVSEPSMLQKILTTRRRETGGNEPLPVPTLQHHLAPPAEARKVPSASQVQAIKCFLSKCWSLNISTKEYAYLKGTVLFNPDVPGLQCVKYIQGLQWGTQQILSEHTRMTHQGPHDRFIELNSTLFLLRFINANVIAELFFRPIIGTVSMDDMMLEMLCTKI
SMARCA2 activ: SMARCA2 (BRM) function activators, primary screen, cell-based, luminescence, high throughput; MG213 cells, MMTV-luciferase reporter, dexamethasone, overnight; actives 1% (n = 370,000); activation, % at 9.1 µM; in the data active = activation above about 7.8%;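 note: 0% = vehicle wells and 100% = reference activator wells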
ssDAF12 agonist: S. stercoralis DAF-12 nuclear receptor activators, primary screen, cell-based, luminescence, HEK293, GRIP1 co-expression, lit1-tk-luc. Nuclear hormone receptor DAF-12 (Strongyloides stercoralis). AID 652126, 2013. activation, % at 6.8 µM. actives 1% (n = 370,000). HEK293 ssDAF-12/GRIP1 lit1-tk-luc reporter; % of 3 µM dafachronic acid response;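 active = activation above the mean over all tested compounds plus 3 SD, cut at about 0.9% in these data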;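 note: 0% = DMSO-only wells and 100% = 3 µM delta7-dafachronic acid wells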
hcDAF-12 act: H. contortus DAF-12 nuclear receptor activators, primary screen, cell-based, luminescence, HEK293, lit1-tk-luc reporter. HEK293 hcDAF-12 lit1-tk-luc reporter; 0% DMSO, 100% Δ7-dafachronic acid. activation, % at 6.8 µM. actives 1.4% (n = 370,000). AID 652067, 2013;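 active = activation above the mean of all tested compounds plus 3 SD, cut at about 5.5% in these data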;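 note: 100% = response to 3 µM Δ7-dafachronic acid high control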
* hit, by the source's call; · = no result given.

SMILES	hgDAF12 agonist	DAX1 inh-1	DAX1 inh-2	SMARCA2 activ	ssDAF12 agonist	hcDAF-12 act
Clc1ccc2nc(-c3ccc(Cl)nc3)[nH]c2c1	12*	0	3	6	0	3
COc1ccc(-c2nc3c4ccccc4ccn3c2Cc2ccsc2)cc1OC	10	0	·	4	1	6.4*
CN(CC(O)COCc1cccs1)C1CCCCC1 (stereo not given)	12*	0	3	2	-1	-1
Cc1ccc(C23CC4CC(CC(CN)(C4)C2)C3)cc1	0	0	4.9*	0	0	2
CC(NS(=O)(=O)c1ccc(Br)cc1)C(c1cccs1)N1CCN(C)CC1 (stereo not given)	0	0	1	-1	-1	0
COc1cc(-c2coc3c(C(=O)Nc4ccc(C(C)C)cc4)cccc23)ccc1O	6	4.0*	·	1	0.9*	5.6*
CCN1C(=O)/C(=C/C=C2/CCCN2C)OC1=S	13*	1	0	2	-1	1
O=[N+]([O-])c1ccc(/C=N/N2CCCCC2)cc1	6	1	4.4*	3	0	4
C[C@@H]1CN([C@@H](C)CO)C(=O)Cc2cc(NC(=O)Nc3ccc(F)cc3)ccc2O[C@@H]1CN(C)Cc1ccc(Cl)c(Cl)c1	0	0	0	-1	-1	-1
O=C1CCCC(=O)C1=C1SCCCS1	0	0	4.5*	-1	-1	1
CC1C=Cc2ccccc2N1C(=O)c1ccccc1 (stereo not given)	2	0	0	1	0	2
Cc1sc2nc(CSc3ccc([N+](=O)[O-])c(C(F)(F)F)c3)[nH]c(=O)c2c1C	-1	0	0	0	-2	-1
O=C(Cn1c2ccccc2c(=O)c2ccccc21)N/N=C/c1ccc(N2CCCC2)c([N+](=O)[O-])c1	-1	0	-1	-2	-2	1
Cc1ccc(C2CCN(C(=S)NC(C)(C)C)C2)cc1 (stereo not given)	5	-1	5.6*	3	-1	1
Cc1cccc(/C=C(\c2nc3ccccc3[nH]2)S(=O)(=O)c2ccccc2)c1	-11	-4	-5	-7	-3	-5
CCC1CCCCN1CC(=O)c1c(C)[nH]c2cc(C)ccc12 (stereo not given)	0	0	4	-2	-1	5.8*
Cc1ccc(SCCC(=O)NCCSCc2ccco2)cc1	1	0	3	-4	-1	-1
O=C(CO/N=C/c1ccccc1OC(F)F)NC1CCCCC1	-1	-1	1	1	-2	-4
N#CC1=C(N)Oc2cc3ccccc3cc2C1c1cccs1 (stereo not given)	4	-1	0	4	-1	0
COC(=O)CC1C(=O)NCCN1C(=O)CSc1nc2ccccc2s1 (stereo not given)	-1	1	1	1	1.2*	4
O=C(NCCCN1CCOCC1)c1ccc(Cl)cc1[N+](=O)[O-]	0	0	4.6*	2	-1	0
CCOC(=O)C1CCN(c2c(NC3CCCCCCC3)c(=O)c2=O)CC1	-1	0	-1	-4	-2	-2
CC1CC(C)CN(C(=O)CSc2nnc(-c3ccco3)o2)C1 (stereo not given)	1	0	4.8*	-2	-1	0
COCC(C)N=C1NN=C(c2c[nH]c3ccccc23)CS1 (stereo not given)	9	1	1	5	1	6.2*
CCCOc1ccc(-c2nc(SCc3ccccc3)[nH]c(=O)c2C#N)cc1OC	0	1	1	-2	4.3*	0
SMILES	hgDAF12 agonist	DAX1 inh-1	DAX1 inh-2	SMARCA2 activ	ssDAF12 agonist	hcDAF-12 act
COc1ccccc1CN1CN(S(=O)(=O)c2ccccc2)c2nc3ccccc3nc21	4	1	-1	0	-1	6.1*
COc1ccccc1N1CCN(/N=C/C=C\c2ccco2)CC1	10	4.1*	1	5	0	5
O=C(NC1CCCc2ccccc21)C1CCN(c2c3c(nc4ncnn24)CCC3)CC1 (stereo not given)	0	0	-1	1	1.1*	-1
C/C(CC(=O)Nc1cccc2c1CCCC2)=N\NC(=O)c1ccccc1N	5	0	2	3	-1	1
O=C(Nc1cccc2c1[nH]c(=O)c1ccccc12)C(F)(F)F	6	4.0*	3	0	-1	-1
CCN(CC)Cc1cc(Nc2c3ccccc3nc3c4ccccc4n(C)c23)cc(CN(CC)CC)c1O	1	3	4	41*	-1	3
C/C=C/c1ccc(OCC(=O)OCc2csc(Nc3ccc(C)cc3)n2)c(OC)c1	10	2	-1	2	0	2
CCOC(=O)CSc1nc2cc(C)cc(C)c2cc1C#N	-1	0	0	-4	-1	-1
Cc1ccccc1NC(=O)/C=C/c1cccs1	13*	3	0	4	-1	2
COc1ccc(-c2nnc(SCC(=O)c3cccs3)o2)cc1	10	2	2	5	0	3
CC(C)Cn1cc(C(=O)NCCCN2CCC(C)CC2)c2c3ccccc3n(C)c2c1=O	-2	2	5.3*	-2	-1	3
O=C(O)CC(C(=O)O)N1C(=O)/C(=C/C=C/c2ccco2)SC1=S (stereo not given)	-1	1	1	-4	-1	2
N#CCCN(C(=O)COC(=O)c1ccc(S(=O)(=O)N2CCOCC2)cc1)c1ccccc1	0	0	-3	0	-1	5
CCN(CC(=O)Nc1ccc(NC(C)=O)cc1)c1ccc(C(F)(F)F)cn1	-1	1	0	-3	-1	-1
Cc1ccc(S(=O)(=O)NCCC2(C(C)C)CCOC(C)(C)C2)cc1 (stereo not given)	1	0	2	0	-1	-1
O=C(CNc1cccc2ccccc12)N/N=C/c1ccc(C(=O)O)cc1	0	0	-1	-1	1.0*	5
COc1ccccc1OCCOC(=O)Nc1ccccc1	0	-1	0	5	-1	3
Cc1ccc(C(C)C)c(OCCCCCN2CCOCC2)c1	3	0	0	-1	-1	0
N#Cc1ccc(C=NN2CCCCCC2)cc1	8	3.8*	2	-4	0	1
CCOc1ccc(S(=O)(=O)Nc2ccc(C(=O)NCC(c3ccco3)N(C)C)cc2)cc1 (stereo not given)	2	0	0	-1	-1	-1
